From PubChem BioAssay (NCATS) come the findings set out here.

Results filed as inconclusive are left out. Entries that show only a call come without a potency. Activity calls are given as the source filed them. Calls come from the whole dose curve; as a rule, active = well fitted inhibition curve with a large enough effect; inconclusive = small, poorly fitted or top-dose-only effect; inactive = flat fitted curve, though single readings scatter.
Potency is the fitted concentration of half-maximal effect.

One test relates to PC15. Briefly: qHTS profiling for inhibitors of Plasmodium falciparum proliferation (AID 504749). Note: nearly all actives have a fitted effect of over 60% in size. Particulars: P. falciparum in erythrocytes, SYBR Green DNA, 72 h; series mostly up to 12.8 µM. The method in brief: (§1)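 SYBR Green fluorescence of parasite DNA, read after lysis and overnight dark incubation, measured growth over 72 h in erythrocyte culture at 0.3% parasitemia and 2.5% hematocrit. Data normalised to DMSO and 0.29 uM artemisinin, with plate-drift correction.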
In general terms: qHTS replaces the single test concentration by a dilution series.
For the compound `CCO[C@H]1O[C@@H]([C@H](COCc2ccccc2)OCc2ccccc2)[C@@H](OCc2ccccc2)[C@H]1O`, the Potency entry was “inactive”.
`COc1cc(N[C@@H](C)CCCN)c2ncccc2c1`: the Potency is 1 µM (active).
Regarding `C=Cc1c(C)c2cc3nc(cc4[nH]c(cc5nc(cc1[nH]2)C(C)=C5CCC(=O)O)c(CCC(=O)OC)c4C)[C@@]1(C)C3=CC=C(C(=O)OC)[C@H]1C(=O)OC` (tested in a mixture with another compound), the Potency was 5.01 µM (active).
On to `O=C(OC[C@@H](O)CO)c1ccccc1Nc1ccnc2cc(Cl)ccc12`, for which the Potency entry is “inactive”.
Still for that read-out and setting: then `CO[C@]1(NC(=O)[C@H](C(=O)O)c2ccc(O)cc2)C(=O)N2C(C(=O)O)=C(CSc3nnnn3C)CO[C@H]21`, with “inactive”; and `COc1ccc2c(c1)N(C[C@@H](C)CN(C)C)c1ccccc1S2`, with “inactive”; and `CCC(=O)[C@@]1(C)[C@H](C)C[C@@H]2[C@@H]3CCC4=CC(=O)C=C[C@@]4(C)[C@H]3[C@H](O)C[C@]21C`, with “inactive”.
The same measure, in the same setting: then `CCC(C)(C)C(=O)O[C@@H]1C[C@H](C)C=C2C=C[C@H](C)[C@@H](CC[C@H]3C[C@@H](O)CC(=O)O3)[C@H]21`, with “inactive”.
Still for that read-out and setting: then `CCN(CC)[C@@H](C)CN1c2ccccc2Sc2ccccc21`, with “inactive”; and `CC=C(/C(=C/C)c1ccc(O)cc1)c1ccc(O)cc1`, with “inactive”; and `CC1(C)S[C@@H]2[C@H](NC(=O)[C@@H](N)c3ccccc3)C(=O)N2[C@H]1C(=O)O[C@H]1OC(=O)c2ccccc21`, with “inactive”.

The subject of a further test is PC26. Described as above. Particulars: P. falciparum in erythrocytes, SYBR Green DNA, 72 h; series mostly up to 12.8 µM. The procedure, abridged:
as §1
Consider `COc1cc(N[C@@H](C)CCCN)c2ncccc2c1`, for which the Potency is 2.28 µM (active).
On to `C=Cc1c(C)c2cc3nc(cc4[nH]c(cc5nc(cc1[nH]2)C(C)=C5CCC(=O)O)c(CCC(=O)OC)c4C)[C@@]1(C)C3=CC=C(C(=O)OC)[C@H]1C(=O)OC` (tested in a mixture with another compound), for which the Potency result was “inactive”.
With `O=C(OC[C@@H](O)CO)c1ccccc1Nc1ccnc2cc(Cl)ccc12`, the Potency entry is “inactive”.
The same measure, in the same setting: in the case of `CO[C@]1(NC(=O)[C@H](C(=O)O)c2ccc(O)cc2)C(=O)N2C(C(=O)O)=C(CSc3nnnn3C)CO[C@H]21` it was “inactive”; in that of `CCC(=O)[C@@]1(C)[C@H](C)C[C@@H]2[C@@H]3CCC4=CC(=O)C=C[C@@]4(C)[C@H]3[C@H](O)C[C@]21C`, “inactive”.
Turning to `CCC(C)(C)C(=O)O[C@@H]1C[C@H](C)C=C2C=C[C@H](C)[C@@H](CC[C@H]3C[C@@H](O)CC(=O)O3)[C@H]21`, the Potency result is “inactive”.
Same read-out and setting: then `COC(=O)[C@@H]1[C@@H]2C[C@H]3c4[nH]c5cc(OC)ccc5c4CCN3C[C@@H]2C[C@H](OC(=O)/C=C\c2cc(OC)c(OC)c(OC)c2)[C@H]1OC`, with 6.42 µM (active); and `CC=C(/C(=C/C)c1ccc(O)cc1)c1ccc(O)cc1`, with “inactive”; and `CC1(C)S[C@@H]2[C@H](NC(=O)[C@@H](N)c3ccccc3)C(=O)N2[C@H]1C(=O)O[C@H]1OC(=O)c2ccccc21`, with “inactive”.

The subject of the next test is PC49. The test is described as above. Particulars: P. falciparum in erythrocytes, SYBR Green DNA, 72 h; series mostly up to 12.8 µM. The method in brief: as §1
`CCO[C@H]1O[C@@H]([C@H](COCc2ccccc2)OCc2ccccc2)[C@@H](OCc2ccccc2)[C@H]1O`: the Potency result is “inactive”.
Take `COc1cc(N[C@@H](C)CCCN)c2ncccc2c1`: the Potency is 2.24 µM (active).
`C=Cc1c(C)c2cc3nc(cc4[nH]c(cc5nc(cc1[nH]2)C(C)=C5CCC(=O)O)c(CCC(=O)OC)c4C)[C@@]1(C)C3=CC=C(C(=O)OC)[C@H]1C(=O)OC` (tested in a mixture with another compound): the Potency was 5.01 µM (active).
Regarding `O=C(OC[C@@H](O)CO)c1ccccc1Nc1ccnc2cc(Cl)ccc12`, the Potency result was “inactive”.
On the same count and under the same terms, then `CO[C@]1(NC(=O)[C@H](C(=O)O)c2ccc(O)cc2)C(=O)N2C(C(=O)O)=C(CSc3nnnn3C)CO[C@H]21`, with “inactive”; and `COc1ccc2c(c1)N(C[C@@H](C)CN(C)C)c1ccccc1S2`, with “inactive”; and `CCC(=O)[C@@]1(C)[C@H](C)C[C@@H]2[C@@H]3CCC4=CC(=O)C=C[C@@]4(C)[C@H]3[C@H](O)C[C@]21C`, with “inactive”.
On the same count and under the same terms, then `CCC(C)(C)C(=O)O[C@@H]1C[C@H](C)C=C2C=C[C@H](C)[C@@H](CC[C@H]3C[C@@H](O)CC(=O)O3)[C@H]21`, with “inactive”; and `CCN(CC)[C@@H](C)CN1c2ccccc2Sc2ccccc21`, with “inactive”; and `CC=C(/C(=C/C)c1ccc(O)cc1)c1ccc(O)cc1`, with “inactive”.
Turning to `CC1(C)S[C@@H]2[C@H](NC(=O)[C@@H](N)c3ccccc3)C(=O)N2[C@H]1C(=O)O[C@H]1OC(=O)c2ccccc21`, the Potency entry was “inactive”.

The test system of another test is SC27B. The test is described as above. The note with it: P. falciparum in erythrocytes, SYBR Green DNA, 72 h; series mostly up to 12.8 µM. The procedure, abridged: as §1
In the case of `CCO[C@H]1O[C@@H]([C@H](COCc2ccccc2)OCc2ccccc2)[C@@H](OCc2ccccc2)[C@H]1O`, the Potency result is “inactive”.
The same measure, in the same setting: in the case of `COc1cc(N[C@@H](C)CCCN)c2ncccc2c1` it was 2 µM (active).
The same measure, in the same setting: in the case of `C=Cc1c(C)c2cc3nc(cc4[nH]c(cc5nc(cc1[nH]2)C(C)=C5CCC(=O)O)c(CCC(=O)OC)c4C)[C@@]1(C)C3=CC=C(C(=O)OC)[C@H]1C(=O)OC` (tested in a mixture with another compound) it was 5.62 µM (active); in that of `O=C(OC[C@@H](O)CO)c1ccccc1Nc1ccnc2cc(Cl)ccc12`, “inactive”.
Consider `CO[C@]1(NC(=O)[C@H](C(=O)O)c2ccc(O)cc2)C(=O)N2C(C(=O)O)=C(CSc3nnnn3C)CO[C@H]21`, for which the Potency entry is “inactive”.
`COc1ccc2c(c1)N(C[C@@H](C)CN(C)C)c1ccccc1S2`: the Potency result is “inactive”.
Still for that read-out and setting: in the case of `CCC(=O)[C@@]1(C)[C@H](C)C[C@@H]2[C@@H]3CCC4=CC(=O)C=C[C@@]4(C)[C@H]3[C@H](O)C[C@]21C` it was “inactive”.
Still for that read-out and setting: in the case of `CCC(C)(C)C(=O)O[C@@H]1C[C@H](C)C=C2C=C[C@H](C)[C@@H](CC[C@H]3C[C@@H](O)CC(=O)O3)[C@H]21` it was “inactive”; in that of `CC=C(/C(=C/C)c1ccc(O)cc1)c1ccc(O)cc1`, “inactive”.
In the case of `CC1(C)S[C@@H]2[C@H](NC(=O)[C@@H](N)c3ccccc3)C(=O)N2[C@H]1C(=O)O[C@H]1OC(=O)c2ccccc21`, the Potency result was “inactive”.
